Laboratory results reported in PubChem BioAssay AID2314 (National Center for Advancing Translational Sciences (NCATS), 2010).
The whole screen tested about 300,000 compounds, of which about 37,000 (12%) were called active. Cut-off read from the data, not from the text of the source: active = max response mostly above about 13% (no sharp cut-off); inactive = mostly below about 14%. The sample as a whole holds a higher share of actives than the screen did.

Assay: Cycloheximide Counterscreen for Small Molecule Inhibitors of Shiga Toxin; note: read at 38.3 µM for the half of the compounds with a filed dose; 0% is about no effect
Details: cell reporter, cycloheximide protein synthesis inhibition counterscreen; hits give high values
With `O=C(CSc1nc2ccc(Nc3nc(N4CCOCC4)nc(N4CCOCC4)n3)cc2s1)NCc1ccco1` the max response was -3.23% (inactive). With `CCn1c(SCC(=O)c2ccc3ccccc3c2)nnc1-c1cccs1` the max response was -2.54% (inactive). With `Cc1ccc(-c2noc(CC(c3ccccc3)c3ccccc3)n2)cc1` the max response was 11% (inactive). For `Cc1c(Cc2ccccc2)c(=O)oc2cc(OCC(N)=O)ccc12`, the max response was 1.87% (inactive). In the case of `Cc1cccc(-c2nnc(SCC(=O)O)n2Cc2ccccc2)c1`, the max response is reported as -1.57% (inactive). With `O=S(=O)(/C=C/c1ccccc1)N1CCNCC1` the max response was 0.861% (inactive). For `CC(=O)Nc1ccc(NC(=S)NC(=O)c2ccc([N+](=O)[O-])c(C)c2)cc1`, the max response was 17.1% (active). With `c1ccc(-c2ccc3c(c2)NC(C2Nc4cc(-c5ccccc5)ccc4O2)O3)cc1` (centres undefined) the max response was -0.428% (inactive). For `CC(C)c1cc(NCc2ccccn2)n2c(nc3ccccc32)c1C#N`, the max response was 9.39% (inactive). For `Cc1cccc(C(=O)NC(=S)N2CCN(c3ccc([N+](=O)[O-])cc3)CC2)c1`, the max response was -1.96% (inactive). For `c1ccc(-c2nnc(SCc3nc4ccccc4[nH]3)o2)cc1`, the max response was 10.9% (inactive). With `C/C(=N/NC(=O)c1cc(Cl)ccc1O)C12CC3CC(CC(C3)C1)C2` the max response was 18.4% (inactive). With `Nc1ccc(S(=O)(=O)Nc2nccc(/C=C/c3ccc(Br)s3)n2)cc1` the max response was 0.595% (inactive). For `Cc1ccccc1CNC(=O)CCC(=O)N1Cc2ccccc2Oc2ncccc21`, the max response was -2.36% (inactive). For `O=C(CSc1nc2ccccc2s1)Nc1ccc(C(=O)O)cc1`, the max response was -4.27% (inactive). With `COc1cc2c(C(=O)O)c(C)n(C)c2c2ccccc12` the max response was -4.45% (inactive). In the case of `Cc1nccn1CC(=O)N/N=C/c1ccc(O)c(O)c1`, the max response is reported as -1.27% (inactive). For `COc1ccc(C2Nc3ccccc3C(=O)N2c2ccc(F)cc2)cc1Cn1nnc2ccccc21` (centres undefined), the max response was 2.31% (inactive). In the case of `CC1CN(C(=S)Nc2cccc(F)c2)CC(C)O1` (centres undefined), the max response is reported as -2.61% (inactive). For `CC(O)c1cccc(NC(=O)Cc2cccc3ccccc23)c1` (centres undefined), the max response was -1.49% (inactive). In the case of `CCCCN(C)CCNC(=O)C1CCCN(S(=O)(=O)c2cccc3nsnc23)C1` (centres undefined), the max response is reported as -7.69% (inactive). For `Nc1nnc(SCC(=O)Nc2ccc3nc(SCC(=O)Nc4ccccc4)sc3c2)s1`, the max response was 33.9% (active). For `O=C(Nc1ccccc1)Nc1nnc(COc2ccccc2F)s1`, the max response was 0.805% (inactive). In the case of `Cn1c(Nc2ccccc2)cc(=O)n(C)c1=O`, the max response is reported as -4.74% (inactive). In the case of `O=C(NCc1ccncc1)C1CCCN(S(=O)(=O)c2ccc(Br)cc2)C1` (centres undefined), the max response is reported as 1.08% (inactive). In the case of `CCN(CC)S(=O)(=O)c1ccc(C(=O)N2CCN(C3=NS(=O)(=O)c4ccccc43)CC2)cc1`, the max response is reported as 7.96% (inactive). With `CCOC(=O)c1sc(-c2cccc([N+](=O)[O-])c2)cc1N` the max response was 19% (active). With `Cc1cc(C)c2nc(NC(=O)C3CCCO3)sc2c1` (centres undefined) the max response was 44.3% (active). For `CCC(=O)Nc1ccc(S(=O)(=O)Nc2c(NC)c3ccccc3oc2=O)cc1`, the max response was 11% (inactive). In the case of `O=S(=O)(c1ccc(F)cc1)N1CCN=C1SCc1cccc(F)c1`, the max response is reported as 7.74% (inactive). With `O=C1Nc2cc(Cl)c(Cl)cc2N(O)N1c1ccccc1Cl` the max response was 4.44% (inactive). In the case of `C/C(CC(=O)NCc1ccc(Cl)cc1)=N\NC(=O)COc1ccc(C)cc1Br`, the max response is reported as -1.26% (inactive). For `O=C(O)CCCCc1nc2ccccc2s1`, the max response was 3.94% (inactive). With `Cc1ccc(/C=N/NC(=O)CN2CCN(Cc3ccccc3)CC2)s1` the max response was 8.96% (inactive). With `Cc1ccsc1C1C(C#N)=C(N)OC2=C1C(=O)CC(C)C2` (centres undefined) the max response was -3.34% (inactive). In the case of `CC(C)(C)OC(=O)N1CCC(C(=O)NNC(=O)c2ccc(Cl)cc2Cl)CC1`, the max response is reported as 1.42% (inactive). In the case of `Cn1c(=O)n(Cc2ccco2)c(=N)c2c3c(sc21)CCCC3`, the max response is reported as -4.49% (inactive). With `O=C(Cc1ccc(Cl)cc1)NCc1nc(-c2ccccc2)no1` the max response was 16.7% (inactive). For `CSc1ccccc1NC(=O)c1ccc2c(c1)CCN2S(C)(=O)=O`, the max response was 43.6% (active). For `N#Cc1nc(Cc2cccc3ccccc23)oc1NCc1ccc2c(c1)OCO2`, the max response was -2.28% (inactive). For `Cc1noc(C)c1C(=O)Nc1ccccn1`, the max response was 7.73% (inactive). In the case of `COc1cc(C(=O)NN(CCC#N)C2=NS(=O)(=O)c3ccccc32)cc(OC)c1OC`, the max response is reported as -4.44% (inactive). For `O=C(N/N=C/c1ccccn1)c1ccc(S(=O)(=O)N2CCCCCC2)cc1`, the max response was 73.8% (active). For `CC1(C)O[C@@H]2C[C@@H]3[C@H]4C[C@@H](F)C5=CC(=O)C=C[C@]5(C)[C@@]4(F)[C@@H](O)C[C@]3(C)[C@]2(C(=O)CO)O1`, the max response was 7.66% (inactive). For `C/C(=N\NC(=O)COc1c(C)cccc1C)c1cccs1`, the max response was 6.57% (inactive). With `C=C1O[C@@](CO)(n2cnc3c(N)ncnc32)[C@H](O)[C@@H]1O` the max response was 1.03% (inactive). For `COC(=O)c1ccc(CN2C(=O)NC(c3ccccc3)(c3ccccc3)C2=O)o1`, the max response was -8.22% (inactive). For `CN1CCN(CCNC(=O)Nc2ccccc2[N+](=O)[O-])CC1`, the max response was -3.83% (inactive). For `O=C(O)c1ccccc1-c1ccccc1C(=O)NCCc1ccccc1`, the max response was 0.507% (inactive). In the case of `O=C(CN1CCN(c2cccc(Cl)c2)CC1)Nc1ccc(S(=O)(=O)N2CCOCC2)cc1`, the max response is reported as -3.83% (inactive). With `COC(=O)C(NC(C)=O)(Nc1nc2c(s1)CCCC2)C(F)(F)F` (centres undefined) the max response was -2.42% (inactive). For `CC(C)Cc1ccc(C(C)C(=N)N)cc1` (centres undefined), the max response was -2.08% (inactive). For `N#Cc1c(-c2ccccc2)cc(-c2ccccc2)nc1SCC(=O)O`, the max response was -2.46% (inactive). In the case of `CC(=O)Nc1ccc(NC(=O)C(C)OC(=O)c2ccccc2C(=O)c2ccc(Cl)c([N+](=O)[O-])c2)cc1` (centres undefined), the max response is reported as 8.13% (inactive). For `NC(=O)COc1ccc(NC(=O)c2ccccc2-c2ccccc2)cc1`, the max response was -2.28% (inactive). For `CC1CCN(CC(O)COc2ccc(C(=O)c3ccccc3)cc2)CC1` (centres undefined), the max response was -1.82% (inactive). In the case of `Cc1cc(=O)oc2c(C)c(OC(C)C(=O)NC3CCN(Cc4ccccc4)CC3)ccc12` (centres undefined), the max response is reported as -2.67% (inactive). For `COc1ccccc1-c1nc(SC)n[nH]1`, the max response was 23.3% (active). For `C[C@@H]1O[C@@H](OC[C@H]2O[C@@H](Oc3cc(O)c4c(c3)O[C@H](c3ccc(O)c(O)c3)CC4=O)[C@H](O)[C@@H](O)[C@@H]2O)[C@H](O)[C@H](O)[C@H]1O`, the max response was -3.85% (inactive). With `COc1cc2cc(C(=O)N/N=C/c3cccc(OC)c3OC)[nH]c2cc1OC` the max response was 0.0255% (inactive). With `CC(=O)Nc1ccc(NS(=O)(=O)c2ccc3c(c2)NC(=O)CC(=O)N3)cc1` the max response was -2.79% (inactive). In the case of `CCCCCCCCCCCCC(NC(C)=O)(C(=O)OCC)C(=O)OCC`, the max response is reported as -2.57% (inactive). With `COC(=O)c1ccc(CNC(=O)c2ccc3oc(C(C)C)nc3c2)cc1` the max response was 49.5% (active). With `CC1CCN(C(=O)/C(=C\c2ccccc2)NC(=O)c2ccccc2)CC1` the max response was -1.41% (inactive). With `O=C(NC(=S)NC1CCCCC1)c1ccc(Cl)cc1` the max response was -1.68% (inactive). With `O=C(N/N=C/c1ccccc1O)/C(=C/c1ccccc1)CCO` the max response was 16.6% (active). For `COc1ccc(NC(=O)CCN2CCCC2)c(OC)c1`, the max response was -1.44% (inactive). With `Cc1ccccc1-c1nc(CS(=O)(=O)CC(=O)NC(C)c2ccccc2)c(C)o1` (centres undefined) the max response was 1.09% (inactive). In the case of `CSc1nnc(CNC(=O)c2ccccc2)n1-c1ccc(F)cc1`, the max response is reported as -2.44% (inactive). For `COc1ccccc1CN1CCCC(N2CCN(c3ccc(F)cc3)CC2)C1` (centres undefined), the max response was 0.35% (inactive). For `CCN(CC(=O)Nc1ccc(C)c(S(=O)(=O)N(C)C)c1)Cc1ccccc1`, the max response was 10.7% (inactive). For `COc1ccc(C2/C(=C(/O)c3ccc4c(c3)CC(C)O4)C(=O)C(=O)N2Cc2ccncc2)cc1` (centres undefined), the max response was -3.17% (inactive). In the case of `Cc1cccc[n+]1CC(=O)c1ccccc1`, the max response is reported as 0.405% (inactive). For `O=C1/C(=C/c2cccs2)CCc2ccccc21`, the max response was 62.8% (active). With `Cn1cc(CCC(=O)N2CCCC(C(=O)c3ccc(C(C)(C)C)cc3)C2)cn1` (centres undefined) the max response was 7.09% (inactive). In the case of `COc1ccc(-c2cc3n(n2)CCc2nc4ccccc4n2-3)cc1`, the max response is reported as 9.75% (active). In the case of `CC(CN1CCC(n2nccc2NC(=O)C2CCCC2)CC1)c1ccccc1` (centres undefined), the max response is reported as -1.46% (inactive). For `COc1ccccc1-c1cc(C(=O)N2CCCCC2)no1`, the max response was 59.2% (active). With `CNC(=O)C(=O)N/N=C/c1ccccn1` the max response was 6.76% (inactive). With `COc1ccc(Cl)cc1-n1c(C)cc(C(=O)OCC(=O)N2CC(=O)Nc3ccccc32)c1C` the max response was 0.969% (inactive). In the case of `C=CCNC(=S)/N=c1/ccccn1Cc1ccccc1`, the max response is reported as 1.08% (inactive). For `Cn1c(C(=O)N2CCCC(C(=O)NCc3ccccc3)C2)cc2sccc21` (centres undefined), the max response was 3.91% (inactive). With `Cc1cc(N=Nc2ccc3ccccc3c2)ccc1O` the max response was 46.6% (active). In the case of `COc1cccc(C(=O)CC(=O)C(=O)Nc2ccc([N+](=O)[O-])cc2C)c1`, the max response is reported as -0.608% (inactive). With `CCOC(=O)C1(Cc2ccccc2C)CCCN(C(=O)CN2C(=O)CSC2=O)C1` (centres undefined) the max response was 42.6% (active). For `O=C(NNC(=O)c1csc(-c2cccnc2)n1)Nc1ccc(Cl)cc1`, the max response was 1.7% (inactive). With `COc1cccc(/C=N/NC(=O)c2[nH]nc3c2CCc2ccccc2-3)c1O` the max response was 6.14% (inactive). For `Cc1c(Cl)cccc1NC(=O)[C@@]1(CC(=O)O)CC(/C=C/c2ccccc2)=NO1`, the max response was 9.29% (inactive). With `Cc1nn(Cc2ccc(Cl)cc2)c(Cl)c1/C=N/NC(=O)CNc1ccccc1F` the max response was -0.244% (inactive). With `COC(=O)Nc1nc2ccc(Sc3ccccc3)cc2[nH]1` the max response was 27.6% (active). For `O=C(Nc1cccc(-n2cnnn2)c1)c1cccnc1`, the max response was -4.68% (inactive). For `Cc1c(CCO)sc[n+]1CC(=O)OC12CC3CC(CC(C3)C1)C2`, the max response was -2.92% (inactive). With `O=C(NCc1ccccn1)[C@]1(C(F)(F)F)C[C@H](CCc2ccccc2)CCCO1` the max response was -4.95% (inactive). With `CCc1nc(Nc2ccc3nccnc3c2)c2oc3ccccc3c2n1` the max response was 12.4% (active).
